About 3,700 (7%) of roughly 53,000 sequences were called active. The full list was thinned out, with actives kept by preference. Unmarked numbers belong to inactive results.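 How the source made its calls: active means gene knockdowns whose robust z-score for IL-1 alpha signal is at least 2 or at most -2, so actives lie on both sides; inactive means the rest.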
Experiment: Components of the Cytosolic LPS Sensing Pathway: Gene Identification via Genome-wide siRNA Screen;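 further: robust z of the log signal after scaling to non-targeting control siRNA wells of the plate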
Details: RAW264.7 macrophages, IL-1a HTRF, actives lie on both sides, screened at 100 nM (by protocol), cells primed 5 h with Pam3CSK4 first
Procedure, shortened: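 Three distinct siRNAs per gene were tested singly at 100 nM in RAW264.7 macrophages. Following Pam3CSK4 priming and 24 hour LipidA transfection, IL-1a secretion was read by HTRF.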
For GCCUAUACUAUAGAAUUACTT against Sgsm2, the z-score was 2.2 (active). With CCUUAUUUAGCUAAGCAGATT against Ran the z-score was -2.95 (active). Work on GGCCUCAAAUACCAUAACATT against Zfp941 yielded a z-score of 0.000237. GGAAAAUUAAUAGCACAAGTT against Acot13 gave a z-score of 0.0633. Work on GCGAUUGUCAUUCUCUUUUTT against Jak3 yielded a z-score of 0.711. Sequence GGAGUGUUACUAGAUGUCCTT against Spns3 has a z-score of 0.394. CCGUGGCGUAUGUGAUCAATT against Map3k5 showed a z-score of -0.249. In the case of GCAUCUCAAGGAUCUUCGGTT against Syngr4, the z-score is reported as -0.0821. For CCAUUCGAUACCUCGUGCATT against Dhps, the z-score was -0.249. With GCUGGUCAAGGGUCUAGAGTT against Saa3 the z-score was -2.05 (active). With GGGAAGGAUGACCUAACAATT against Gpatch4 the z-score was -0.839. For GGCGGAGAGGAAAUCUAUGTT against Mycs, the z-score was 1.4. GUCAGAACAAAACCAAAUGTT against E330013P04Rik gave a z-score of -0.152. GGGUUAUCCGUAUGUUUUCTT against Olfr557 gave a z-score of 0.964. CGUAUUAUCUGAGUGAACATT against Fth1 showed a z-score of -0.974. GCUGAAUCACUACCAGUCATT against Zfp462 showed a z-score of 1.27. For GCAAUGGUUCAGUAUGUACTT against Tpgs2, the z-score was -2.01 (active). Work on CCAUCUUGAAGAUUCGUUCTT against Olfr486 yielded a z-score of -1.24. For CCGCGUGUGCUCCUUUUUGTT against Zcchc3, the z-score was -0.627. With UAUUCUAUCCGAACACCUUTT against Gm4884 the z-score was 2.19 (active). GAACAGUCCUUUUAUGGAUTT against Vmn1r33 showed a z-score of 0.38. Sequence GCUGUCCUACUGAGCUUGCTT against Gdpgp1 has a z-score of -0.0224. In the case of GCGAGAUGGAAGGAUCUUGTT against Anapc13, the z-score is reported as 5.28 (active). Work on GCACAAUUUUAUAACUCGGTT against Lrrc49 yielded a z-score of 0.457. With GGAACAGUCGGCCAUUUAATT against Tmem98 the z-score was -0.553. With “UGGUCACCUUUCUCUUAUUTT against Tas2r140” the z-score was -0.575. For GCCCUUAAUUGAACAAAUATT against Otud7b, the z-score was 0.0529. For GGCACCUGUUAAAAAUGAATT against Prag1, the z-score was -0.771. Sequence GGUGUCUCUGAAUGAUGGCTT against 1810009J06Rik has a z-score of 0.499. With CCGAAGUGCAACAAGCCAATT against Abl2 the z-score was 1.17.

Source: PubChem BioAssay AID1508600 (Functional Genomics Laboratory (NCATS/FGL), 2020)
